Source: PubChem BioAssay AID1159580 (chemical genetic matrix, 2015)
The campaign covered roughly 5,500 compounds. About 2,000 (36%) were called active. Roughly 18% stayed inconclusive and do not appear here. Cut-off read from the data, not from the text of the source: active = normalized growth mostly below about 0.91 (no sharp cut-off); inconclusive = no clear call, values can overlap the other calls; inactive = mostly above about 0.92. Some of the results follow.

Assay: chemical genetic growth profiling, strain panel (AID 1159580);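 note: tested at 20 µM; growth read once vehicle control cultures reached saturation at 30 °C; 1 = growth at the plate median or of vehicle wells; lower values mean less growth of the strain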
Details: growth OD

Measured: normalized growth

COc1ccc(-c2c(O)c3c(OC)c4c(cc3oc2=O)OC(C)(C)C=C4)cc1
active: S. cerevisiae deletion strains, locus YLR418C, strain cdc73, hits give low values 0.833 | S. cerevisiae deletion strains, locus YML032C, strain rad52, hits give low values 0.901 | S. cerevisiae deletion strains, locus YNL307C, strain MCK1, hits give low values 0.84 | S. cerevisiae deletion strains, locus YOL147C, strain pex11, hits give low values 0.928 | S. cerevisiae deletion strains, locus YOR316C, strain cot1, hits give low values 0.916 | S. cerevisiae deletion strains, locus YPR119W, strain clb2, hits give low values 0.928 | S. cerevisiae deletion strains, locus YPR163C, strain tif3, hits give low values 0.908
inactive: S. cerevisiae deletion strains, locus YJL187C, strain SWE1, hits give low values 0.952 | S. cerevisiae deletion strains, locus YJR066W, strain TOR1, hits give low values 0.934 | S. cerevisiae deletion strains, locus YKL009W, strain mrt4, hits give low values 0.935 | S. cerevisiae deletion strains, locus YKL068W, hits give low values 0.969 | S. cerevisiae deletion strains, locus YKL085W, strain MDH1 (second series), hits give low values 0.97 | S. cerevisiae deletion strains, locus YKL085W, strain MDH1, hits give low values 0.97 | S. cerevisiae deletion strains, locus YKL160W, strain elf1, hits give low values 0.936 | S. cerevisiae deletion strains, locus YKR001C, strain vps1, hits give low values 0.97 | S. cerevisiae deletion strains, locus YKR026C, strain gcn3, hits give low values 0.947 | S. cerevisiae deletion strains, locus YKR091W, strain srl3, hits give low values 0.954 | S. cerevisiae deletion strains, locus YLL001W, strain dnm1, hits give low values 0.968 | S. cerevisiae deletion strains, locus YLL026W, hits give low values 0.959 | S. cerevisiae deletion strains, locus YLL041C, strain sdh2, hits give low values 0.942 | S. cerevisiae deletion strains, locus YLR027C, strain aat2, hits give low values 0.965 | S. cerevisiae deletion strains, locus YLR039C, strain RIC1, hits give low values 1.01 | S. cerevisiae deletion strains, locus YLR058C, strain SHM2, hits give low values 0.949 | S. cerevisiae deletion strains, locus YLR102C, strain apc9, hits give low values 0.958 | S. cerevisiae deletion strains, locus YLR113W, strain HOG1, hits give low values 0.907 | S. cerevisiae deletion strains, locus YLR221C, strain rsa3, hits give low values 0.962 | S. cerevisiae deletion strains, locus YLR258W, strain gsy2, hits give low values 0.962 | S. cerevisiae deletion strains, locus YLR262C, strain YPT6 (second series), hits give low values 0.885 | S. cerevisiae deletion strains, locus YLR262C, strain YPT6, hits give low values 0.987 | S. cerevisiae deletion strains, locus YLR268W, strain sec22, hits give low values 0.91 | S. cerevisiae deletion strains, locus YLR320W, strain mms22, hits give low values 0.921 | S. cerevisiae deletion strains, locus YLR330W, strain CHS5, hits give low values 0.96 | S. cerevisiae deletion strains, locus YLR342W, strain FKS1, hits give low values 0.939 | S. cerevisiae deletion strains, locus YLR357W, strain rsc2, hits give low values 1 | S. cerevisiae deletion strains, locus YLR370C, strain arc18, hits give low values 0.95 | S. cerevisiae deletion strains, locus YLR371W, strain rom2, hits give low values 0.98 | S. cerevisiae deletion strains, locus YLR384C, strain iki3, hits give low values 0.954 | S. cerevisiae deletion strains, locus YML016C, strain PPZ1, hits give low values 0.958 | S. cerevisiae deletion strains, locus YML120C, strain ndi1, hits give low values 0.964 | S. cerevisiae deletion strains, locus YML124C, strain tub3, hits give low values 0.96 | S. cerevisiae deletion strains, locus YMR058W, strain fet3, hits give low values 0.961 | S. cerevisiae deletion strains, locus YMR078C, strain ctf18, hits give low values 0.942 | S. cerevisiae deletion strains, locus YMR125W, strain sto1, hits give low values 0.971 | S. cerevisiae deletion strains, locus YMR129W, hits give low values 0.95 | S. cerevisiae deletion strains, locus YMR205C, strain PFK2, hits give low values 0.909 | S. cerevisiae deletion strains, locus YMR223W, strain ubp8, hits give low values 0.928 | S. cerevisiae deletion strains, locus YMR231W, strain pep5, hits give low values 0.95 | S. cerevisiae deletion strains, locus YMR307W, strain GAS1, hits give low values 1.1 | S. cerevisiae deletion strains, locus YNL067W, strain RPL9B, hits give low values 0.967 | S. cerevisiae deletion strains, locus YNL071W, strain lat1, hits give low values 0.922 | S. cerevisiae deletion strains, locus YNL128W, strain TEP1, hits give low values 0.997 | S. cerevisiae deletion strains, locus YNL183C, strain NPR1, hits give low values 0.911 | S. cerevisiae deletion strains, locus YNL209W, strain ssb2, hits give low values 0.959 | S. cerevisiae deletion strains, locus YNL233W, strain BNI4, hits give low values 0.965 | S. cerevisiae deletion strains, locus YNL248C, strain rpa49, hits give low values 0.967 | S. cerevisiae deletion strains, locus YNL250W, strain rad50, hits give low values 0.913 | S. cerevisiae deletion strains, locus YNL271C, strain bni1, hits give low values 1 | S. cerevisiae deletion strains, locus YNL298W, strain CLA4, hits give low values 0.962 | S. cerevisiae deletion strains, locus YNL322C, strain KRE1 (second series), hits give low values 0.961 | S. cerevisiae deletion strains, locus YNL322C, strain KRE1, hits give low values 0.949 | S. cerevisiae deletion strains, locus YNR049C, strain mso1, hits give low values 0.965 | S. cerevisiae deletion strains, locus YNR052C, strain pop2, hits give low values 0.946 | S. cerevisiae deletion strains, locus YOL012C, strain htz1 0.954 | S. cerevisiae deletion strains, locus YOR001W, strain rrp6, hits give low values 0.969 | S. cerevisiae deletion strains, locus YOR061W, strain CKA2, hits give low values 0.952 | S. cerevisiae deletion strains, locus YOR069W, strain VPS5, hits give low values 0.952 | S. cerevisiae deletion strains, locus YOR070C, strain gyp1, hits give low values 0.94 | S. cerevisiae deletion strains, locus YOR080W, strain dia2, hits give low values 0.971 | S. cerevisiae deletion strains, locus YOR083W, strain WHI5, hits give low values 0.953 | S. cerevisiae deletion strains, locus YOR106W, strain vam3, hits give low values 0.971 | S. cerevisiae deletion strains, locus YOR136W, strain idh2, hits give low values 0.959 | S. cerevisiae deletion strains, locus YOR144C, strain elg1, hits give low values 0.942 | S. cerevisiae deletion strains, locus YOR184W, strain ser1, hits give low values 0.971 | S. cerevisiae deletion strains, locus YOR231W, strain MKK1, hits give low values 0.969 | S. cerevisiae deletion strains, locus YOR265W, strain rbl2, hits give low values 0.937 | S. cerevisiae deletion strains, locus YOR270C, strain vph1, hits give low values 0.923 | S. cerevisiae deletion strains, locus YOR290C, strain snf2, hits give low values 0.938 | S. cerevisiae deletion strains, locus YPL051W, strain arl3, hits give low values 0.951 | S. cerevisiae deletion strains, locus YPL078C, strain atp4, hits give low values 0.967 | S. cerevisiae deletion strains, locus YPL106C, strain sse1, hits give low values 1.01 | S. cerevisiae deletion strains, locus YPL240C, strain hsp82, hits give low values 0.95 | S. cerevisiae deletion strains, locus YPL241C, strain CIN2, hits give low values 0.938 | S. cerevisiae deletion strains, locus YPL256C, strain CLN2, hits give low values 0.933 | S. cerevisiae deletion strains, locus YPR141C, strain kar3, hits give low values 0.958 | S. cerevisiae deletion strains, locus YPR167C, strain met16, hits give low values 0.94 | S. cerevisiae deletion strains, strain wtn01, hits give low values 0.958 | S. cerevisiae strains, strain wild type, hits give low values 0.993
